4 compounds from PubChem BioAssay (EPA / NIEHS) can be followed below.

Records with an inconclusive call do not appear. Calls of active or inactive are those of the source. How the source made its calls, unless noted: active means hit-call score of the fitted dose curve at least 0.9, where 1 is the maximum; inactive means score below 0.9.

Read-out in test [1]: Nuclear factor erythroid 2-related factor 2 (Homo sapiens) (UniProt Q16236)
The test can be described thus: LTEA_HepaRG_NFE2L2: Life Technologies and Expression Analysis (LTEA) Assay for Nuclear factor erythroid 2-related factor 2 (NFE2L2) Transcription Factor using HepaRG (AID 2283527).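 On outcome: TaqMan qRT-PCR transcript level normalised to ACTB GAPDH and POLR2A housekeeping genes.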 The conditions noted are these: mRNA level, 48 h; actives raise or lower the signal. An outline of the steps:
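Differentiated human HepaRG cells in serum-free induction medium were exposed for 48 h to eight concentrations (top 100 uM, half-log dilutions, 0.5% DMSO), in duplicate. NFE2L2 mRNA was quantified by TaqMan qRT-PCR, normalized to ACTB, GAPDH and POLR2A, with bidirectional fitting versus DMSO.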

Read-out in test [2]: succinate dehydrogenase complex iron sulfur subunit B (SDHB), SDHB (gene 6390)
The test can be described thus: LTEA_HepaRG_SDHB: Life Technologies and Expression Analysis (LTEA) Assay for succinate dehydrogenase complex iron sulfur subunit B (SDHB) using HepaRG (AID 2283528). Conditions: mRNA level, 48 h; actives raise or lower the signal. An outline of the steps:
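HepaRG cells (~100,000/well, plated 48 h) exposed in duplicate for 48 h in serum-free induction medium to 8-point half-log series from 100 uM in 0.5% DMSO; mRNA by qRT-PCR normalised to ACTB, GAPDH, POLR2A; bidirectional fit versus DMSO.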

Read-out in test [3]: Signal transducer and activator of transcription 3 (Homo sapiens) (UniProt P40763)
Briefly: LTEA_HepaRG_STAT3: Life Technologies and Expression Analysis (LTEA) Assay for Signal transducer and activator of transcription (STAT3) using HepaRG (AID 2283529). Conditions: mRNA level, 48 h; actives raise or lower the signal. The method, boiled down:
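Differentiated human HepaRG cells in serum-free induction medium were exposed in duplicate for 48 h to eight half-log concentrations up to 100 uM in 0.5% DMSO. STAT3 mRNA was quantified by TaqMan qRT-PCR, normalized to ACTB, GAPDH and POLR2A, and fitted bidirectionally against DMSO.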

Read-out in test [4]: solute carrier (SLCO1B1), SLCO1B1 (gene 10599)
Briefly: LTEA_HepaRG_SLCO1B1: Life Technologies and Expression Analysis (LTEA) Assay for solute carrier (SLCO1B1) using HepaRG (AID 2283530). Conditions: mRNA level, 48 h; actives raise or lower the signal. An outline of the steps: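 Gain or loss of SLCO1B1 mRNA is fitted against the 0.5% DMSO vehicle in human HepaRG liver cells treated 48 h at up to 100 uM in half-log steps. Expression comes from qRT-PCR normalized to endogenous controls.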

Read-out in test [5]: Transforming Growth Factor (TGFA), TGFA (gene 7039)
Briefly: LTEA_HepaRG_TGFA: Life Technologies and Expression Analysis (LTEA) Assay for Transforming Growth Factor (TGFA) using HepaRG (AID 2283532). Conditions: mRNA level, 48 h; actives raise or lower the signal. An outline of the steps:
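Differentiated human HepaRG cells, plated 48 h then switched to serum-free induction medium, were exposed in duplicate for 48 h to 8-point half-log series from 100 uM in 0.5% DMSO. TGFA mRNA measured by qRT-PCR, normalized to ACTB/GAPDH/POLR2A, bidirectional fit versus DMSO.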

Read-out in test [6]: Transforming Growth Factor (TGFB1), TGFB1 (gene 7040)
The test can be described thus: LTEA_HepaRG_TGFB1: Life Technologies and Expression Analysis (LTEA) Assay for Transforming Growth Factor (TGFB1) Transporter using HepaRG (AID 2283533). Conditions: mRNA level, 48 h; actives raise or lower the signal. An outline of the steps: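 Expression change of TGFB1 in human HepaRG cells is measured after a 48 h chemical exposure, up to 100 uM in 0.5% DMSO vehicle. Curves are fitted in both directions relative to the DMSO baseline.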

Read-out in the next test: TIMP1, TIMP1 (gene 7076)
Briefly: LTEA_HepaRG_TIMP1: Life Technologies and Expression Analysis (LTEA) Assay for TIMP1 using HepaRG (AID 2283534). The conditions noted are these: mRNA level, 48 h; actives raise or lower the signal. The method, boiled down:
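We dosed human liver HepaRG cultures for 48 hours with up to 100 uM test chemical and measured TIMP1 expression by qRT-PCR. Activity in either direction is fitted relative to the 0.5% DMSO vehicle.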

Read-out in test [7]: Tumor necrosis factor receptor 1 (TNFRSF1A), TNFRSF1A (gene 7132)
The test can be described thus: LTEA_HepaRG_TNFRSF1A: Life Technologies and Expression Analysis (LTEA) Assay for Tumor necrosis factor receptor 1 (TNFRSF1A) using HepaRG (AID 2283535). The conditions noted are these: mRNA level, 48 h; actives raise or lower the signal. The method, boiled down: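 Expression of TNFRSF1A in human HepaRG liver cells was measured by qRT-PCR 48 h after chemical dosing (maximum 100 uM). Bidirectional curve fitting used 0.5% DMSO as baseline.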

Read-out in test [8]: Cellular tumor antigen p53 (Homo sapiens) (UniProt P04637)
Briefly: LTEA_HepaRG_TP53: Life Technologies and Expression Analysis (LTEA) Assay for Tumor Protein P53 (TP53) using HepaRG (AID 2283537). The conditions noted are these: mRNA level, 48 h; actives raise or lower the signal. The method, boiled down: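 Differentiated HepaRG cells in serum-free induction medium exposed 48 h in duplicate to 8 half-log concentrations, top 100 uM, 0.5% DMSO. TP53 mRNA by TaqMan qRT-PCR (Fluidigm), normalized to ACTB, GAPDH, POLR2A; fitted bidirectionally versus DMSO.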

Read-out in test [9]: UDP glucuronosyltransferase (UGT1A1), UGT1A1 (gene 54658)
Briefly: LTEA_HepaRG_UGT1A1: Life Technologies and Expression Analysis (LTEA) Assay for UDP glucuronosyltransferase (UGT1A1) using HepaRG (AID 2283538). The conditions noted are these: mRNA level, 48 h; actives raise or lower the signal. The method, boiled down:
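HepaRG cells, 0.5% DMSO vehicle, 48 h exposure in serum-free induction medium to 8-point half-log series topping at 100 uM, in duplicate. UGT1A1 mRNA by Fluidigm qRT-PCR, normalized to ACTB/GAPDH/POLR2A; bidirectional fit versus DMSO.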

Read-out in test [10]: UDP glucuronosyltransferase (UGT1A6), UGT1A6 (gene 54578)
Briefly: LTEA_HepaRG_UGT1A6: Life Technologies and Expression Analysis (LTEA) Assay for UDP glucuronosyltransferase (UGT1A6) using HepaRG (AID 2283539). The conditions noted are these: mRNA level, 48 h; actives raise or lower the signal. An outline of the steps:
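Endpoint is UGT1A6 transcript induction or loss in a human liver cell line, quantified by TaqMan qRT-PCR 48 h after dosing. Concentrations ran from 100 uM downward in half-log steps in 0.5% DMSO; activity was fitted in both directions versus vehicle.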

Read-out in test [11]: X-box binding protein 1 (XBP1), XBP1 (gene 7494)
The test can be described thus: LTEA_HepaRG_XBP1: Life Technologies and Expression Analysis (LTEA) Assay for X-box binding protein 1 (XBP1) using HepaRG (AID 2283540). Conditions: mRNA level, 48 h; actives raise or lower the signal. An outline of the steps:
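Human HepaRG monolayers receive test chemical for 48 h across an eight-point half-log series starting at 100 uM. XBP1 mRNA gain or loss is scored against DMSO by qRT-PCR.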

Test [12] can be described thus: LTEA_HepaRG_LDH_cytotoxicity: Cytotoxicity Assessment in the Life Technologies and Expression Analysis (LTEA) Assay (AID 2283563; active means hit-call score of the fitted dose curve at least 0.9, where 1 is the maximum). The method, boiled down:
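Human HepaRG hepatic cells are treated with test chemicals for 48 h at up to 100 uM in 0.5% DMSO. Cytotoxicity is scored from medium LDH against the vehicle control.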

Test [13] in a line: TOX21_p53_BLA_p2_viability: Viability Assessment in the Tox21 HCT-116 p53 Agonism Beta-lactamase Assay, Phase 2 (AID 2283591; active means hit-call score of the fitted dose curve at least 0.9, where 1 is the maximum;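 further: compound exposure lasted 16 h at 37 °C; actives lower the ATP signal meaning cytotoxicity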). An outline of the steps: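 HCT-116 p53-bla cells (4000/well) rested 5 h at 37C, then received compounds in DMSO (217-fold dilution) for 16 h at 37C, 5% CO2. After the CCF4 read, CellTiter-Glo was added; ATP luminescence was read after 30 min at room temperature.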

The target in test [14] is Cellular tumor antigen p53 (Homo sapiens) (UniProt P04637). The test can be described thus: TOX21_p53_BLA_p2_ratio: Tox21 HCT-116 p53 Agonism Beta-lactamase Assay, Ratio, Phase 2 (AID 2283592; active means hit-call score of the fitted dose curve at least 0.9, where 1 is the maximum). An outline of the steps:
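An inducible beta-lactamase reporter in HCT116 cells signals p53 pathway activation. After 16 h chemical exposure at 37C, cells load CCF4-AM substrate for 2 h at room temperature; activity is the cleaved/uncleaved emission ratio relative to DMSO.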

Test [15] is described as follows: TOX21_p53_BLA_p3_viability: Viability Assessment in the Tox21 HCT-116 p53 Agonism Beta-lactamase Assay, Phase 3 (AID 2283593; active means hit-call score of the fitted dose curve at least 0.9, where 1 is the maximum;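 further: cells exposed to compound for 16 h before reading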). The method, boiled down: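 HCT-116 cells (4000/well) rested 5 h at 37C, then got DMSO compounds by pin tool (217-fold dilution) for 16 h at 37C, 5% CO2. After the bla read, CellTiter-Glo was added and luminescence read at 30 min, room temperature.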

Test [16] has as its target Cellular tumor antigen p53 (Homo sapiens) (UniProt P04637). The test can be described thus: TOX21_p53_BLA_p3_ratio: Tox21 HCT-116 p53 Agonism Beta-lactamase Assay, Ratio, Phase 3 (AID 2283596; active means hit-call score of the fitted dose curve at least 0.9, where 1 is the maximum). An outline of the steps: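 HCT116 p53-bla cells (4000/well) given compound in DMSO (217-fold dilution) after 5 h, incubated 16 h at 37C. CCF4-AM substrate 2 h at room temperature; 460/530 nm emission ratio, gain fitted against DMSO.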

Read-out in test [17]: sulfotransferase 2A1 (SULT2A1), SULT2A1 (gene 6822)
The test can be described thus: LTEA_HepaRG_SULT2A1: Life Technologies and Expression Analysis (LTEA) Assay for sulfotransferase 2A1 (SULT2A1) using HepaRG (AID 2283531). Conditions: mRNA level, 48 h; actives raise or lower the signal. The method, boiled down:
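Cells were plated and cultured 48 h, switched to serum-free induction medium, then dosed in duplicate for 48 h (8 concentrations, max 100 uM). RNA was isolated and SULT2A1 expression measured by qRT-PCR; gain or loss of signal fitted relative to DMSO.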

Test [18] in a line: ATG_XTT_Cytotoxicity: Cytotoxicity Assessment in the Attagene TRANS-FACTORIAL HepG2 Assay (AID 2283584; active means hit-call score of the fitted dose curve at least 0.9, where 1 is the maximum). The method, boiled down:
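Transfect HepG2 with GAL4-UAS reporter units, dose compound, incubate 24 h, then measure viable cell number by XTT. Fit concentration response against DMSO baseline.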

Read-out in test [19]: Thyroid Hormone Responsive (THRSP), THRSP (gene 7069)
The test can be described thus: LTEA_HepaRG_THRSP: Life Technologies and Expression Analysis (LTEA) Assay for Thyroid Hormone Responsive (THRSP) using HepaRG (AID 2283536). Conditions: mRNA level, 48 h; actives raise or lower the signal. An outline of the steps: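 Differentiated human HepaRG cells were exposed in duplicate for 48 h in serum-free induction medium to eight concentrations (top 100 uM, half-log steps, 0.5% DMSO). Expression was quantified by TaqMan qRT-PCR, normalized to ACTB, GAPDH and POLR2A, with bidirectional fitting against DMSO.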

Sequence of Cellular tumor antigen p53 (Homo sapiens) (P04637 whole entry, looked up): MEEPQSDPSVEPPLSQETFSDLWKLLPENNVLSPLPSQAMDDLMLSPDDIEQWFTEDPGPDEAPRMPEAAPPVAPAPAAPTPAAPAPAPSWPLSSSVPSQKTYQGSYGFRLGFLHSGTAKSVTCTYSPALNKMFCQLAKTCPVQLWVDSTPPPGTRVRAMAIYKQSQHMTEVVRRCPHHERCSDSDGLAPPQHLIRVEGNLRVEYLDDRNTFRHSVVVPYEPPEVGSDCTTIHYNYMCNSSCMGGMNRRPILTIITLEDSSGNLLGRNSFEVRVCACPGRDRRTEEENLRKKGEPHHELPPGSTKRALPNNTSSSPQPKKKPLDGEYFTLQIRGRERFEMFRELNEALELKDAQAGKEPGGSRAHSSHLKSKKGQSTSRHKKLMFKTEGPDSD
Sequence of Nuclear factor erythroid 2-related factor 2 (Homo sapiens) (Q16236 whole entry, looked up): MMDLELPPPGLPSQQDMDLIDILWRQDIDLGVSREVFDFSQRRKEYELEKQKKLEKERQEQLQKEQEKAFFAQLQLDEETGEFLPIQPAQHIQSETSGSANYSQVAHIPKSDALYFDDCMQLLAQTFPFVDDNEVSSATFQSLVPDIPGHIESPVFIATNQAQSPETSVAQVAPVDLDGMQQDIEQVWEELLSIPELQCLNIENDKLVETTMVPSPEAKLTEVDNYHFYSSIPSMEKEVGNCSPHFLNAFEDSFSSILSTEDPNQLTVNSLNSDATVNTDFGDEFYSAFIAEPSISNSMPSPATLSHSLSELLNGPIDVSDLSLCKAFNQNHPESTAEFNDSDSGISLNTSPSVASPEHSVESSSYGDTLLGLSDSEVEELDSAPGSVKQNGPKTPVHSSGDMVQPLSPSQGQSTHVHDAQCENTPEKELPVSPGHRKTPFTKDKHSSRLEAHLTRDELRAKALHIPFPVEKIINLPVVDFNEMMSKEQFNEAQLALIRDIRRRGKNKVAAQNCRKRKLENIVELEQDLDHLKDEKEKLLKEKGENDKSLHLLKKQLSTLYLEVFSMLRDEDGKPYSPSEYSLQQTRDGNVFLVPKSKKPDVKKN
Sequence of Signal transducer and activator of transcription 3 (Homo sapiens) (P40763 whole entry, looked up): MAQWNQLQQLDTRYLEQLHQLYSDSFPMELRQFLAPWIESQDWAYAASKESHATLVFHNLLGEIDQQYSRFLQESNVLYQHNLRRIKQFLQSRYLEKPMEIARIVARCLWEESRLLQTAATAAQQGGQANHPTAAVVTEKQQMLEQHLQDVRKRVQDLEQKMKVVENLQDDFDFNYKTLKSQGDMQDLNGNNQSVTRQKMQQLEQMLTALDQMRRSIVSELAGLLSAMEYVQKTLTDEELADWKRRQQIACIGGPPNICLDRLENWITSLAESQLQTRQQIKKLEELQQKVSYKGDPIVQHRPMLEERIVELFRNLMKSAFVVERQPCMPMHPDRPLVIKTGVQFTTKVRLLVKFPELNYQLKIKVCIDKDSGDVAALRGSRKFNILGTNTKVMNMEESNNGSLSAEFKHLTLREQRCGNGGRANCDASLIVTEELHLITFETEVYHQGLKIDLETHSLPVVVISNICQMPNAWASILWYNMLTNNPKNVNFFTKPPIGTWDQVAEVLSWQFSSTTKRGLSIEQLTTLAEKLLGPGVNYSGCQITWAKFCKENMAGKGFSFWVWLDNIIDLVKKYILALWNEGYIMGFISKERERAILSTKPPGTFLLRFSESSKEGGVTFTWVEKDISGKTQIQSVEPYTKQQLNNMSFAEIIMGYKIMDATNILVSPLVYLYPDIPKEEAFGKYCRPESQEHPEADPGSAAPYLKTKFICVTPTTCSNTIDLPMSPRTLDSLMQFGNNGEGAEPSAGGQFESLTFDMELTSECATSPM

For orientation: AC50 means the midpoint of the concentration-response curve, whichever way the signal moves. Take `OCC(CO)n1cnc(-c2ccc(F)cc2)c1-c1ccnc(Oc2ccccc2)n1`: the concentration at half-maximal activity (AC50) in test [1] was 33.8 µM (active); in [9], 24.9 µM (active). The outcome was “inactive” in [2]; “inactive” in test [3]; “inactive” in [4]; “inactive” in test [5]; “inactive” in test [6]; “inactive” in the test with TIMP1, TIMP1 (gene 7076). For the same compound, the compound was classed as inactive in test [7], in [8], in [10], in test [11], in test [12] and in [13]. Moreover, the result in test [14] and in [15] was inactive.
Consider `NCCOCCOCCN`, for which the compound was classed as inactive in [1], in test [2], in test [3], in test [4], in test [5] and in test [6]. In addition, the outcome in the test with TIMP1, TIMP1 (gene 7076) is “inactive”; in test [7], “inactive”; in [8], “inactive”; in test [9], “inactive”; in test [10], “inactive”; in test [11] it was “inactive”. Moreover, the outcome in test [12], in test [13], in test [14], in test [15] and in [16] was inactive.
On to `O=C1OC(c2ccc(O)cc2)(c2ccc(O)cc2)c2ccccc21`, for which the outcome was “inactive” in test [1]; “inactive” in [3]; “inactive” in [17]; “inactive” in test [5]; “inactive” in [6]; “inactive” with TIMP1, TIMP1 (gene 7076). The result in test [7], in test [8], in test [11], in [12], in [18] and in [13] was inactive. The result in test [14], in [15] and in [16] was inactive. Further, the half-maximal activity concentration (AC50) in test [4] was 73.2 µM (active); in test [9] it was 82 µM (active); in [10], 72.6 µM (active).
In the case of `CC(=O)S[C@H](C(=O)N[C@H]1Cc2ccccc2[C@H]2CCC[C@@H](C(=O)O)N2C1=O)C(C)C`, the compound was called inactive in test [1], in [3], in test [4], in test [17], in [5] and in test [6]. In addition, the outcome in the test with TIMP1, TIMP1 (gene 7076) is “inactive”; in test [7], “inactive”; in test [19], “inactive”; in [8], “inactive”; in test [9], “inactive”; in [10] it was “inactive”. For the same compound, the result in [11], in test [12], in test [14] and in test [16] was inactive.
